Assay [1] is described as follows: qHTS assay to identify small molecule antagonists of the glucocorticoid receptor (GR) signaling pathway - cell viability counter screen (AID 720693). Further: nearly all actives have a fitted effect of over 55% in size.
Assay [2] is described as follows: qHTS assay for identifying genotoxic compounds that show differential cytotoxicity against isogenic chicken DT40 cell lines with known DNA damage response pathways - wild type cell line (AID 743012). Further: nearly all actives have a fitted effect of over 60% in size. Further: potency means the concentration at half of the fitted maximal effect. The procedure, abridged: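 Viability of DNA repair-proficient chicken DT40 cells was assessed by CellTiter-Glo luminescence following 40 h compound exposure at 37 C/5% CO2.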

The nature of assay [3]: qHTS assay for identifying genotoxic compounds that show differential cytotoxicity against isogenic chicken DT40 cell lines with known DNA damage response pathways - Rev3 mutant cell line (AID 743014). Further: nearly all actives have a fitted effect of over 55% in size. Further: potency means the concentration at half of the fitted maximal effect.
Assay [4] in a line: qHTS assay to identify small molecule antagonists of the androgen receptor (AR) signaling pathway - cell viability counter screen (AID 743033; further: nearly all actives have a fitted effect of over 45% in size).
Assay [5] in a line: qHTS assay to identify small molecule antagonists of the androgen receptor (AR) signaling pathway using the MDA cell line - cell viability counter screen (AID 743041; further: nearly all actives have a fitted effect of over 45% in size). The procedure, abridged:
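In this qHTS counter assay, fluorescence intensity after CellTiter-Fluor addition indicated viability of MDA-kb2 AR-luc cells given compounds and R1881 for 16 h at 37C.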

Assay [6] addresses Estrogen receptor (Homo sapiens) (UniProt P03372). Kind of assay: qHTS assay to identify small molecule antagonists of the estrogen receptor alpha (ER-alpha) signaling pathway (AID 743069; active means well fitted curve in the direction sought with a large enough effect in the signal ratio in the repeat runs, not every such curve was filed as active; the % refers to the signal ratio). The procedure, abridged:
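A 17beta-estradiol challenge was applied right after compound transfer to ER-alpha-UAS-bla HEK293 cells previously kept in charcoal-stripped serum. Plates stood 18 hr at 37C and 5% CO2; fluorescence was read following 2 hr FRET substrate loading at room temperature.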

Assay [7] can be described thus: qHTS assay to identify small molecule antagonists of the estrogen receptor alpha (ER-alpha) signaling pathway - cell viability counter screen (AID 743074; calls by dose curve;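 further: HEK293 cells carrying ER-alpha-UAS-bla reporter stimulated with 17beta-estradiol; nearly all actives have a fitted effect of over 45% in size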).
The target in assay [8] is Estrogen receptor (Homo sapiens) (UniProt P03372). The experiment in a line: qHTS assay to identify small molecule agonists of the estrogen receptor alpha (ER-alpha) signaling pathway (AID 743075; calls by dose curve).
Sequence of Estrogen receptor (Homo sapiens) (P03372 whole entry, looked up): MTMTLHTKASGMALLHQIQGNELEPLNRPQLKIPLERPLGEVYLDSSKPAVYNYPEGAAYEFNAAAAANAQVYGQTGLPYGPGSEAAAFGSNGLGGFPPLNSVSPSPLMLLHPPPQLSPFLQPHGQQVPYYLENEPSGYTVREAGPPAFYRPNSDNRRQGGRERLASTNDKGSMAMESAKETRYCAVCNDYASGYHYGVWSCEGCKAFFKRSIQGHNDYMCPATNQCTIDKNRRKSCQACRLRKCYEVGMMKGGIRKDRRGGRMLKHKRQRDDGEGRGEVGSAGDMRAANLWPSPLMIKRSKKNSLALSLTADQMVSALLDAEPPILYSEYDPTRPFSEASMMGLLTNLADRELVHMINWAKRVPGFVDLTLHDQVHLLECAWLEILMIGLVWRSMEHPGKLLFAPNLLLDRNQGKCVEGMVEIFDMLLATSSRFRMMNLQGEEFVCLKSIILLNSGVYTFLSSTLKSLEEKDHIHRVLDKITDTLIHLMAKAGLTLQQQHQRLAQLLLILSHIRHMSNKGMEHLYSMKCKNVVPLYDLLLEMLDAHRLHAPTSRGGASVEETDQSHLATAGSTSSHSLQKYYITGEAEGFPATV
Assay [9] can be described thus: qHTS assay to identify small molecule antagonists of the estrogen receptor alpha (ER-alpha) signaling pathway using the BG1 cell line (AID 743080; calls by dose curve;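 further: BG1 cells stimulated with 17beta-estradiol alongside compound; nearly all actives have a fitted effect of over 25% in size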). The procedure, abridged: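 BG1Luc4E2, endogenous ER-alpha, 4xERE-luc; 5 d charcoal-stripped FBS, phenol red free; 24 h plating; cpd + 17beta-estradiol 21.5 h, 37 C/5% CO2; CellTiter-Fluor viability 30 min, then ONE-Glo luciferase 30 min RT.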

A short description of assay [10]: qHTS assay to identify small molecule antagonists of the estrogen receptor alpha (ER-alpha) signaling pathway using the BG1 cell line - cell viability counter screen (AID 743081).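 Further: compound given together with 17beta-estradiol as the ER stimulus; nearly all actives have a fitted effect of over 45% in size.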
A further assay addresses Aromatase (Homo sapiens) (UniProt P11511). The experiment in a line: qHTS assay to identify aromatase inhibitors (AID 743083). Further: nearly all actives have a fitted effect of over 55% in size.
The nature of assay [11]: qHTS assay to identify aromatase inhibitors - cell viability counter screen (AID 743084).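 Further: cells stimulated with testosterone during compound exposure; nearly all actives have a fitted effect of over 55% in size.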
Assay [12] in a line: qHTS assay for identifying genotoxic compounds that show differential cytotoxicity against isogenic chicken DT40 cell lines with known DNA damage response pathways - Rad54/Ku70 mutant cell line (AID 743015). Further: nearly all actives have a fitted effect of over 60% in size.
Assay [13] in a line: qHTS assay to identify small molecule antagonists of the thyroid receptor (TR) signaling pathway - cell viability counter screen (AID 743064). Further: nearly all actives have a fitted effect of over 50% in size. The procedure, abridged:
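GH3.TRE-Luc rat pituitary cells carrying a TRE-luciferase reporter were treated with compound plus 1 nM T3 (final) for 23.5 h at 37 °C. Viability was then read in the same wells by CellTiter-Fluor fluorescence after a further 30 min.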

The nature of assay [14]: qHTS assay to identify small molecule antagonists of the thyroid receptor (TR) signaling pathway (AID 743065). Further: nearly all actives have a fitted effect of over 55% in size. A digest of the protocol: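 GH3.TRE-Luc rat pituitary cells carrying two TR response elements driving luciferase were plated for 4 h, given compound plus 1 nM T3 (final), and incubated 23.5 h at 37 C. ONE-Glo luminescence measured reporter inhibition; CellTiter-Fluor fluorescence tracked cytotoxicity.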

The subject of assay [15] is thyroid hormone receptor (rat, GH3 cells). The experiment in a line: qHTS assay to identify small molecule agonists of the thyroid receptor (TR) signaling pathway (AID 743066; calls by dose curve).
Assay [16] concerns the target Estrogen receptor (Homo sapiens) (UniProt P03372). Kind of assay: qHTS assay to identify small molecule agonists of the estrogen receptor alpha (ER-alpha) signaling pathway using the BG1 cell line (AID 743079). Further: nearly all actives have a fitted effect of over 20% in size. The settings on record: BG1Luc4E2 cells, ERE-luciferase agonist, 22 h; at 70.3 µM (top of the series).
Assay [17] addresses Androgen receptor (Homo sapiens) (UniProt P10275). Kind of assay: qHTS assay to identify small molecule antagonists of the androgen receptor (AR) signaling pathway (AID 743035; active means well fitted inhibition curve with a large enough effect in the signal ratio in the repeat runs, not every such curve was filed as active; the % refers to the signal ratio). A digest of the protocol:
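Reporter HEK293 cells were exposed to compounds and R1881 overnight (16 h, 37C); beta-lactamase activity was then quantified by FRET fluorescence.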

Assay [18] shares this target. The experiment in a line: qHTS assay to identify small molecule agonists of the androgen receptor (AR) signaling pathway (AID 743036; active means well fitted activation curve with a large enough effect in the signal ratio in the repeat runs, with a control signal flat, not every such curve was filed as active; the % refers to the signal ratio). A digest of the protocol:
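HEK293 cells stably carrying a UAS-driven beta-lactamase reporter (GeneBLAzer AR-UAS-bla-GripTite) were plated at 2,000 cells/well, rested 4 h at 37C, then exposed to compounds in DMSO for 16 h. LiveBLAzer B/G FRET substrate was added for 2 h at room temperature; fluorescence read.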

The target is the same in assay [19]. Kind of assay: qHTS assay to identify small molecule antagonists of the androgen receptor (AR) signaling pathway using the MDA cell line (AID 743042; further: nearly all actives have a fitted effect of over 55% in size). The procedure, abridged: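 MDA-kb2 cells (human breast carcinoma, stably carrying an MMTV-luciferase reporter responsive to AR and GR) were plated at 3,000 cells/well and preincubated 5 hr at 37C, then given compound plus R1881 agonist for 16 h. ONE-Glo luminescence was read.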

Values joined by “and” are separate entries in the source; they are usually repeats but may differ in a detail not shown here. Equal entries are not always repeated. Records with an inconclusive call do not appear. A number with no mark means an inactive call. Active and inactive are the calls of the source. Unless noted, the call rests on the fitted dose curve; in most records, active means well fitted curve in the direction sought with a large enough effect in the repeat runs; inconclusive means weak or mixed curves; inactive means no such curve, though single readings can be large; an effect the other way counts as inactive or inconclusive.

Among the data in PubChem BioAssay (Tox21) are Potency, activation and outcome values, retold here.
On the % scale 0 is the no-effect control and ±100 the full control effect.

Sequence of Aromatase (Homo sapiens) (P11511 whole entry, looked up): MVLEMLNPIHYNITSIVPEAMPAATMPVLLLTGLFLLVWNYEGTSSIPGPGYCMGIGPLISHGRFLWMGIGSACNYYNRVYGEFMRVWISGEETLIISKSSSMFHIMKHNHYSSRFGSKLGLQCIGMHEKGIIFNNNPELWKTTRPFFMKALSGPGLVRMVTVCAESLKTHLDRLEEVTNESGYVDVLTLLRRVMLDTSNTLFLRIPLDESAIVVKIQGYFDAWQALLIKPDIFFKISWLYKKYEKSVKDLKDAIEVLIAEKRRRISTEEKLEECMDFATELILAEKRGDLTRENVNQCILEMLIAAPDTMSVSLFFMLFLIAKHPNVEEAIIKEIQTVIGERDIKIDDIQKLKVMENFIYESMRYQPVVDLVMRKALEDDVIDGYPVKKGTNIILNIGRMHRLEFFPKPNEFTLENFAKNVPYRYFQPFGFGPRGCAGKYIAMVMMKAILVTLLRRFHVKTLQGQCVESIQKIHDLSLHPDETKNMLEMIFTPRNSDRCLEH
Sequence of Androgen receptor (Homo sapiens) (P10275 whole entry, looked up): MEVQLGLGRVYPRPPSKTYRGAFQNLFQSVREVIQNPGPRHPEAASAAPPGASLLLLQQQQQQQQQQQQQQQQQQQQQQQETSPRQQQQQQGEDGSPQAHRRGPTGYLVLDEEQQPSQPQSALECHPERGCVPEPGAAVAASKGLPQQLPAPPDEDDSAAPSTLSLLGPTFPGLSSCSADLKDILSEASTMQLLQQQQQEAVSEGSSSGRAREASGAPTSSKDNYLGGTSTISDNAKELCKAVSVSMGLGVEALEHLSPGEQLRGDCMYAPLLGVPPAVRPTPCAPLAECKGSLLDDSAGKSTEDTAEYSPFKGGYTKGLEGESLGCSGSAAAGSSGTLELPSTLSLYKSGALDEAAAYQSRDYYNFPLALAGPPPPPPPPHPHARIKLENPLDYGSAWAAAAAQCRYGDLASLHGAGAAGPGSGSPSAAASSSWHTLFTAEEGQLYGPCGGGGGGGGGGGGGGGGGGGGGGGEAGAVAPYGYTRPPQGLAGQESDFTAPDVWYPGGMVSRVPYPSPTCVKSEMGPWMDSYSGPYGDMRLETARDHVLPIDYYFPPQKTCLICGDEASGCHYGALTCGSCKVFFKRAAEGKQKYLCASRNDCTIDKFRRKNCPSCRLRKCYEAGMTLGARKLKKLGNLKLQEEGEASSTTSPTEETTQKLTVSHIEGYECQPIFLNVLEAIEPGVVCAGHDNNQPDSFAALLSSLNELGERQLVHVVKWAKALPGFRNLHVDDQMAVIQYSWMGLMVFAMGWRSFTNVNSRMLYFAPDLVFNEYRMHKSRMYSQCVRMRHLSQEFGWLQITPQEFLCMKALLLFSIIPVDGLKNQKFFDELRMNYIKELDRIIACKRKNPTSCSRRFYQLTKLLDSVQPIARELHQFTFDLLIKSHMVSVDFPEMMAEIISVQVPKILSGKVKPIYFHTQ

For the compound `C#CCOC(=O)/C=C(C)/C=C/CC(C)CCCC(C)C` (configuration not stated), the Potency result in assay [1], in assay [2], in [3], in [4], in assay [5] and in [6] was “inactive” throughout. For the same compound, the Potency result (in assay [7]; in assay [8]; in assay [9]; in assay [10]; in the assay with Aromatase (Homo sapiens); in [11]) was “inactive” throughout.
In the case of `CCCC[N+](=O)[O-]`, the Potency result in assay [1], in assay [2], in assay [12], in assay [4], in [5] and in assay [13] was “inactive” in each case. Also, the Potency entry in assay [14], in [15], in assay [6], in assay [7], in [8] and in [9] was “inactive” throughout. Also, the Potency result (in [10]; in the assay with Aromatase (Homo sapiens); in assay [11]) was “inactive” each time. Further, the activation in assay [16] was 8.37%.
Regarding `Cc1ccc(Cl)c(O)c1`, the Potency result in assay [1], in assay [2], in [12], in [4], in assay [5] and in [14] was “inactive” in each case. In addition, the Potency result in assay [15], in [6], in [7], in [8], in assay [9] and in assay [10] was “inactive” each time. For the same compound, the Potency result (with Aromatase (Homo sapiens); in [11]) was “inactive” each time. In addition, the activation in [16] is 9.43%.
As for `CCCN1CCC[C@@H]2Cc3[nH]ncc3C[C@H]21`, the Potency result in [1], in assay [2], in assay [3], in [4], in [5] and in assay [15] was “inactive” throughout. The Potency entry (in assay [6]; in [7]; in assay [8]; in assay [9]; in assay [10]; with Aromatase (Homo sapiens)) was “inactive” each time. Moreover, the Potency result in [11] was “inactive”. The activation in assay [16] is -4.44%.
Take `ClC(Cl)(Cl)Cl`: the Potency entry in [1], in [2], in assay [12], in [4], in [5] and in assay [14] was “inactive” throughout. Besides, the Potency result in [15], in assay [6], in [7], in assay [8], in assay [9] and in [10] was “inactive” in each case. The Potency result (with Aromatase (Homo sapiens); in assay [11]) was “inactive” each time. In assay [16], the activation is 2.38% and 2.1%.
Regarding `CNC(=O)NC(O)C(Cl)(Cl)Cl` (configuration not stated), the Potency entry in [1], in assay [2], in assay [12], in assay [4], in assay [17] and in [5] was “inactive” each time. In addition, the Potency entry in assay [19], in assay [13], in assay [14], in assay [15], in [6] and in assay [7] was “inactive” throughout. Also, the Potency entry (in assay [8]; in assay [9]; in [10]; with Aromatase (Homo sapiens); in [11]) was “inactive” each time. In addition, in assay [18], the call was inactive. In assay [16], the activation was 2.72%.
Consider `COc1cccc([C@@]2(O)CCCC[C@@H]2CN(C)C)c1`, for which the Potency result in assay [1], in [2], in assay [12], in [4], in [17] and in [5] was “inactive” throughout. For the same compound, the Potency result in assay [19], in [13], in assay [14], in [15], in assay [6] and in [7] was “inactive” each time. Moreover, the Potency entry (in assay [8]; in assay [9]; in assay [10]; with Aromatase (Homo sapiens)) was “inactive” each time. Moreover, in assay [18], the compound was classed as inactive. The activation in assay [16] is 7.73%.
For `c1cncc([C@@H]2CCCCN2)c1`, the Potency result in assay [1], in assay [2], in [12], in [4], in [5] and in assay [13] was “inactive” throughout. The Potency entry in assay [14], in [15], in assay [6], in [7], in [8] and in assay [9] was “inactive” in each case. Moreover, the Potency result (in assay [10]; with Aromatase (Homo sapiens); in [11]) was “inactive” throughout. Moreover, the activation in assay [16] was -1.75%.
For `O=C/C=C/c1ccco1`, the Potency entry in [1], in assay [2], in [12], in assay [4], in assay [17] and in assay [5] was “inactive” in each case. Besides, the Potency result in assay [19], in [13], in assay [14], in assay [15], in assay [6] and in assay [7] was “inactive” throughout. For the same compound, the Potency result (in assay [8]; in assay [9]; in assay [10]; with Aromatase (Homo sapiens); in assay [11]) was “inactive” in each case. Besides, in assay [18], the outcome was inactive. In assay [16], the activation was 10.7%.
Take `CCNP(=S)(OC)O/C(C)=C/C(=O)OC(C)C` (configuration not stated): the Potency result in [1], in assay [4], in assay [14], in [15], in assay [6] and in [7] was “inactive” each time. Also, the Potency result (in [8]; in assay [9]; in assay [10]; in the assay with Aromatase (Homo sapiens); in assay [11]) was “inactive” throughout. For the same compound, the figures for the Potency in assay [2] and in assay [3] were 61.1 µM (active) and 34.4 µM (active), respectively. For the same compound, the activation in assay [16] was 10.8%.
As for `C=CC=O`, the Potency entry in assay [1], in assay [2], in [12], in assay [4], in assay [5] and in [7] was “inactive” throughout. In addition, the Potency entry (in assay [10]; in the assay with Aromatase (Homo sapiens); in [11]) was “inactive” in each case.
